Hit rate of the full screen: of about 5,500 compounds, about 2,000 (36%) were called active. Roughly 18% stayed inconclusive and do not appear here. No stated cut-off is given here; in the data, active means normalized growth mostly below about 0.91 (no sharp cut-off); inconclusive means no clear call, values can overlap the other calls; inactive means mostly above about 0.92. The list shows a part of the results.
Test: chemical genetic growth profiling, strain panel (AID 1159580);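 further: tested at 20 µM; growth read once vehicle control cultures reached saturation at 30 °C; 1 = growth at the plate median or of vehicle wells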
Conditions: S. cerevisiae deletion strains, growth OD

Measured: normalized growth

CC1CN(S(=O)(=O)c2cccc3cnccc23)CCN1 (stereo not drawn)
inactive: locus YAL040C, strain CLN3, stronger effect = lower value 1.01 | locus YCL061C, strain MRC1 (second series), stronger effect = lower value 1.01 | locus YDR363W, strain ESC2, stronger effect = lower value 1.02 | locus YER002W, strain NOP16, stronger effect = lower value 1 | locus YGR078C, strain PAC10, stronger effect = lower value 1.02 | locus YJR075W, strain HOC1, stronger effect = lower value 0.996 | locus YMR307W, strain GAS1, stronger effect = lower value 0.997 | locus YNL128W, strain TEP1, stronger effect = lower value 1.01 | locus YNL153C, strain GIM3, stronger effect = lower value 1.01 | locus YNL175C, strain NOP13, stronger effect = lower value 1.01 | locus YNL197C, strain WHI3, stronger effect = lower value 1.01 | locus YNL224C, strain SQS1, stronger effect = lower value 1.03 | locus YNL322C, strain KRE1, stronger effect = lower value 0.999 | locus YOR083W, strain WHI5 (second series), stronger effect = lower value 1.02 | locus YPL055C, strain LGE1, stronger effect = lower value 1.02 | locus YPL241C, strain CIN2, stronger effect = lower value 1

NC(=O)c1ccc(N)nc1
inactive: locus YAL021C, strain ccr4, stronger effect = lower value 0.994 | locus YAL026C, strain drs2, stronger effect = lower value 1.01 | locus YAL030W, strain snc1, stronger effect = lower value 0.982 | locus YBR009C, strain hhf1, stronger effect = lower value 0.99 | locus YBR023C, strain chs3, stronger effect = lower value 0.995 | locus YBR171W, strain sec66, stronger effect = lower value 1.02 | locus YBR231C, strain swc5, stronger effect = lower value 0.989 | locus YBR279W, strain paf1, stronger effect = lower value 0.982 | locus YCL011C, strain gbp2, stronger effect = lower value 1 | locus YCL016C, strain dcc1, stronger effect = lower value 1 | locus YCL069W, strain vba3, stronger effect = lower value 1.01 | locus YCR088W, strain abp1, stronger effect = lower value 1.01 | locus YDL005C, strain med2, stronger effect = lower value 0.987 | locus YDL040C, strain nat1, stronger effect = lower value 0.988 | locus YDR001C, strain nth1, stronger effect = lower value 1.01 | locus YDR069C, strain doa4, stronger effect = lower value 0.981 | locus YDR137W, strain rgp1, stronger effect = lower value 1 | locus YDR159W, strain sac3, stronger effect = lower value 0.978 | locus YDR195W, strain ref2 0.942 | locus YDR297W, strain sur2, stronger effect = lower value 0.999 | locus YDR334W, strain swr1, stronger effect = lower value 0.99 | locus YDR335W, strain msn5, stronger effect = lower value 1 | locus YDR392W, strain spt3, stronger effect = lower value 1 | locus YEL003W, strain gim4, stronger effect = lower value 1 | locus YEL037C, strain rad23, stronger effect = lower value 1.01 | locus YEL061C, strain CIN8 (second series), stronger effect = lower value 1 | locus YER015W, strain faa2, stronger effect = lower value 0.997 | locus YER016W, strain bim1, stronger effect = lower value 0.997 | locus YER111C, strain swi4, stronger effect = lower value 1.01 | locus YER155C, strain BEM2 (second series), stronger effect = lower value 1.01 | locus YFR010W, strain ubp6, stronger effect = lower value 1 | locus YGL167C, strain pmr1, stronger effect = lower value 0.999 | locus YGL173C, strain kem1, stronger effect = lower value 0.993 | locus YGL227W, strain vid30, stronger effect = lower value 1.01 | locus YGL240W, strain doc1, stronger effect = lower value 1 | locus YGL253W, strain hxk2, stronger effect = lower value 1.01 | locus YHR013C, strain ard1, stronger effect = lower value 0.979 | locus YHR027C, strain rpn1, stronger effect = lower value 0.998 | locus YHR030C, strain SLT2, stronger effect = lower value 1.03 | locus YHR079C, strain IRE1, stronger effect = lower value 1.02 | locus YHR142W, strain chs7, stronger effect = lower value 1.01 | locus YJL092W, strain hpr5, stronger effect = lower value 1 | locus YJL095W, strain BCK1 (second series), stronger effect = lower value 0.989 | locus YJL095W, strain BCK1, stronger effect = lower value 1.03 | locus YJL115W, strain asf1, stronger effect = lower value 1 | locus YJL129C, strain trk1, stronger effect = lower value 1.01 | locus YJL154C, strain vps35, stronger effect = lower value 0.995 | locus YJL164C, strain tpk1, stronger effect = lower value 0.978 | locus YJL166W, strain qcr8, stronger effect = lower value 1.01 | locus YJR066W, strain TOR1, stronger effect = lower value 0.951 | locus YKL160W, strain elf1, stronger effect = lower value 0.975 | locus YKR026C, strain gcn3, stronger effect = lower value 1.01 | locus YKR091W, strain srl3, stronger effect = lower value 0.997 | locus YLL001W, strain dnm1, stronger effect = lower value 1.01 | locus YLL026W, stronger effect = lower value 0.999 | locus YLL041C, strain sdh2, stronger effect = lower value 1 | locus YLR027C, strain aat2, stronger effect = lower value 1.01 | locus YLR113W, strain HOG1, stronger effect = lower value 1.02 | locus YLR221C, strain rsa3, stronger effect = lower value 0.995 | locus YLR258W, strain gsy2, stronger effect = lower value 1 | locus YLR262C, strain YPT6 (second series), stronger effect = lower value 1.01 | locus YLR320W, strain mms22, stronger effect = lower value 0.995 | locus YLR342W, strain FKS1, stronger effect = lower value 0.996 | locus YLR357W, strain rsc2, stronger effect = lower value 0.967 | locus YLR370C, strain arc18, stronger effect = lower value 1 | locus YLR384C, strain iki3, stronger effect = lower value 0.986 | locus YML120C, strain ndi1, stronger effect = lower value 0.987 | locus YMR058W, strain fet3, stronger effect = lower value 0.999 | locus YMR125W, strain sto1, stronger effect = lower value 1.01 | locus YMR129W, stronger effect = lower value 0.983 | locus YMR205C, strain PFK2, stronger effect = lower value 0.998 | locus YMR231W, strain pep5, stronger effect = lower value 1 | locus YNL071W, strain lat1, stronger effect = lower value 0.99 | locus YNL183C, strain NPR1, stronger effect = lower value 0.961 | locus YNL209W, strain ssb2, stronger effect = lower value 0.996 | locus YNL248C, strain rpa49, stronger effect = lower value 1.01 | locus YNL322C, strain KRE1 (second series), stronger effect = lower value 0.986 | locus YNR049C, strain mso1, stronger effect = lower value 1.01 | locus YOR001W, strain rrp6, stronger effect = lower value 0.997 | locus YOR070C, strain gyp1, stronger effect = lower value 0.993 | locus YOR080W, strain dia2, stronger effect = lower value 0.993 | locus YOR083W, strain WHI5, stronger effect = lower value 1 | locus YOR106W, strain vam3, stronger effect = lower value 1.01 | locus YOR231W, strain MKK1, stronger effect = lower value 1.05 | locus YOR265W, strain rbl2, stronger effect = lower value 0.993 | locus YOR270C, strain vph1, stronger effect = lower value 1.02 | locus YOR290C, strain snf2, stronger effect = lower value 1.01 | locus YPL051W, strain arl3, stronger effect = lower value 0.993 | locus YPL078C, strain atp4, stronger effect = lower value 1 | locus YPL106C, strain sse1, stronger effect = lower value 0.992 | locus YPL240C, strain hsp82, stronger effect = lower value 0.993 | locus YPL256C, strain CLN2, stronger effect = lower value 1.03
